Reference: PubChem BioAssay

assay: hepatitis C replication reporter changes, two-sided – Huh7 cells, luciferase reporter, HCV replication inhibitor project, primary screen (AID 1109); details: Huh7 HCV replicon luciferase reporter, 48 h; higher = more signal;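 note: huh7 hepatoma cells harbouring a luciferase neomycin HCV replicon reporter; luciferase luminescence as measure of HCV replicon replication; test concentration not given here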

Compound | z-score
O=C1O[C@H](Cc2ccccc2)[C@@H]2[C@H]3C=CCCC=C3CN2[C@H]1Cc1ccc(O)cc1 | -1.7
CN1C(=O)[C@@H]2[C@@H](CC(COc3ccccc3)=C3[C@@H](CCc4ccccc4)OB(O)C[C@@H]32)C1=O | -0.595
CCOC(=O)C[C@H]1[C@H](OC(=O)Cc2ccc3c(c2)OCO3)[C@@H](NC(=O)Cc2ccc(OC)cc2)c2cc(OCCCO)ccc2N1C(=O)Cc1ccc(OC)cc1 | -1.05
CN(C)CCCNC(=O)[C@@]1(Cc2ccccc2I)c2ccccc2C(=O)N(C2CCCCC2)[C@H]1c1ccc(CO)cc1 | -3.49
CCCCC(=C=CC[C@H](O)c1ccc(CO)o1)CCO | -0.401
COC(=O)[C@@]1(Cc2ccc(F)cc2)[C@H]2c3cc(C(=O)N(C)C)n(C)c3C[C@H]2CN1C(=O)c1ccccc1 | -0.275
CC1CC/C=C\[C@H]2OC34C=CCN(c5ccc(Cl)cc5)C(=O)[C@H]3N(CCCCCCO)C(=O)[C@]4(C)C2C(=O)O1 (stereo not given in full) | -0.0973
O=C1C[C@]2(c3ccc([N+](=O)[O-])cc3)C(=O)N(C3CC3)c3cc(CO)ccc3[C@H]2N1C1CCCCC1 | 0.82
CCCC[C@H]1C[C@@H]1[C@@H]1N(C(C)=O)[C@H](c2cccc(OC)c2)CC12CC2 | -0.103
Cc1ccc(S[C@]2(C(=O)NCC(F)(F)F)CC(=O)N(Cc3ccccc3C(F)(F)F)[C@@H]2c2ccc(CO)cc2)cc1 | 0.169
Cc1ccc(S[C@]2(C(=O)NCCCN(C)C)CC(=O)N(C3Cc4ccccc4C3)[C@@H]2c2ccc(CO)cc2I)cc1 | -2.83
N#Cc1ccc(C(O)C2C=CC3C(=O)NC(=O)C3N2Nc2ccc(Cl)cc2Cl)cc1 (stereo not given) | -0.436
O=C1O[C@@H](c2ccccc2)[C@@H](c2ccccc2)N2[C@@H](c3ccccc3OCCO)[C@]3(C(=O)Nc4ccc(C#CCCO)cc43)[C@@H](C(=O)NC[C@H](O)c3ccccc3)[C@H]12 | -0.871
COc1ccc([Si](C)(C)[C@@H]2[C@@H](CC(=O)N3Cc4ccccc4C[C@H]3CO)O[C@]3(C(=O)N(Cc4ccc(N5CCOC5=O)cc4)c4ccccc43)[C@H]2C)cc1 | -3.78
COc1ccccc1CN1C(=O)c2ccccc2[C@](Cc2ccccc2I)(C(=O)NCC(C)C)[C@@H]1c1ccc(CO)cc1 | -0.921
CC(C)(C)OC(=O)CC[C@@]1(C(=O)NCCN2CCOCC2)N=C(c2ccc(OCCCO)cc2)O[C@@H]1c1ccccc1CN=[N+]=[N-] | -0.0116
CC(C)=CCCC(C)=CC(O)C1C=CC2C(=O)NC(=O)C2N1Nc1ccccn1 (stereo not given) | -0.156
CC(C)N1C(=O)c2ccccc2[C@](C)(C(=O)NCC(F)(F)F)[C@@H]1c1ccc(CO)cc1 | 0.164

Compound | z-score
Cc1ccc(S[C@]2(C(=O)NCc3ccccc3)CC(=O)N(Cc3ccccc3C(F)(F)F)[C@@H]2c2ccc(CO)cc2)cc1 | -1.46
Cc1ccccc1C(O)C1C=CC2C(=O)N(c3ccccc3)C(=O)C2N1Nc1ccccc1 (stereo not given) | 1.31
O=C1OCCC=C[C@H]2OC34C=CCN(c5ccc6ccccc6c5)C(=O)[C@H]3N(CCO)C(=O)[C@@H]4C12 (stereo not given in full) | -0.07
COCCCNC(=O)[C@@H]1c2ccccc2C(=O)N(Cc2ccc(OC(F)(F)F)cc2)[C@H]1c1ccc(CO)cc1 | -0.223
CCC(CC)C(O)C1C=CC2C(=O)N(c3ccccc3)C(=O)C2N1Nc1ccccc1F (stereo not given) | -0.171
C=C1C(=O)C=C2CN(C(=O)c3ccccc3)[C@@](Cc3ccc(OC)cc3)(C(=O)OC)[C@@H]12 | -2.72
O=C(NC1CC1)[C@@H]1c2ccccc2C(=O)N(Cc2cc(C(F)(F)F)cc(C(F)(F)F)c2)[C@H]1c1ccc(CO)cc1 | -1.02
COC(=O)c1cccc([C@H]2OC(=CC(=O)OC(C)C)C[C@@H](c3cccc(C(=O)OC)c3)O2)c1 | -2.51
COc1cc(C(O)C2C=CC3C(=O)N(c4ccccc4)C(=O)C3N2Nc2ccccc2F)cc(OC)c1OC (stereo not given) | -0.892
COCCOC(=O)N1C(=O)[C@@]2(c3cc(C#CCC(C(=O)OC)C(=O)OC)ccc31)[C@H](c1ccc(O)cc1)N1[C@H](c3ccccc3)[C@H](c3ccccc3)OC(=O)[C@H]1[C@@H]2C(=O)Nc1nc2ccccc2s1 | -0.149
COc1ccc([Si](C)(C)[C@@H]2[C@@H](CC(=O)N(CCO)Cc3ccccc3)O[C@]3(C(=O)N(Cc4ccc(N5C(=O)c6cccc7cccc5c67)cc4)c4ccccc43)[C@H]2C)cc1 | -4.47
C[C@@H]1ON(c2ccc(I)cc2)[C@H](c2cccc(NC(=O)OCC3c4ccccc4-c4ccccc43)c2)[C@H]1C(=O)N1C(=O)OC[C@H]1Cc1ccccc1 | -0.31
COCCOC(=O)N1C(=O)[C@@]2(c3cc(C#CCC(C(=O)OC)C(=O)OC)ccc31)[C@H](C(=O)Nc1nc3ccccc3s1)[C@H]1C(=O)O[C@H](c3ccccc3)[C@H](c3ccccc3)N1[C@@H]2c1ccc(O)cc1 | -0.146
COc1ccc(C(O)C2C=CC3C(=O)N(c4ccccc4)C(=O)C3N2Nc2ccc([N+](=O)[O-])cc2)c2ccccc12 (stereo not given) | -0.749
COc1ccc(C(=O)Nc2ccc3c(c2)[C@@]2(O[C@H](CCO)[C@@H]([Si](C)(C)c4ccc(OC)cc4)[C@@H]2C)C(=O)N3Cc2ccccc2)cc1 | -5.23
[N-]=[N+]=Nc1ccccc1[C@@H]1OC(c2ccc(OCCCO)cc2)=N[C@]1(CCS(=O)(=O)c1ccccc1)C(=O)NCC(O)CO (stereo not given in full) | -0.485
COC(=O)[C@@]1(Cc2ccccc2)[C@H]2c3cc(C(=O)N(C)C)n(Cc4ccc(S(C)(=O)=O)cc4)c3C[C@H]2CN1C(=O)c1ccccc1 | -0.912
